The full ranking holds about 8,300 sequences; the median of “log2 fold change of degron read counts, EGFP-low vs EGFP+ sorted cells (limma voom), compound-induced degradation” is about -1.1, and the highest 2% start at about 3.2. The entries come from a sample that favours the highest values as a whole.
T1: CRBN, Q96SW2
T1 chain: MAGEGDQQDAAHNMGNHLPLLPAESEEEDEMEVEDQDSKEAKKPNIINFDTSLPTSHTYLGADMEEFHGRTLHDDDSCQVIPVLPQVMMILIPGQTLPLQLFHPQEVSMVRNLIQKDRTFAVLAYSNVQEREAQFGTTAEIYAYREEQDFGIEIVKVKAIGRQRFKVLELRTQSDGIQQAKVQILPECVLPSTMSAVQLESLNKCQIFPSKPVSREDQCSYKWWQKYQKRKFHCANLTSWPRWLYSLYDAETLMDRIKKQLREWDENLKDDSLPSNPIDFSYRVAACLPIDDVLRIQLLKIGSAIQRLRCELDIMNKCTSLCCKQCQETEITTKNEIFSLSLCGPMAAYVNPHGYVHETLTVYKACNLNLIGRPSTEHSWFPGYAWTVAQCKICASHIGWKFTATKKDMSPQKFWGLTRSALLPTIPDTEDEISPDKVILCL

B1: 46F_47N_49N_50I_52G_53A_54S_55F_67L_, Q9UKT9 (peptide)
chain: FNCNICGASFTQKGNLLRHIKL
B2: 46F_47Y_49N_50I_52G_53A_54S_55F_67L_, Q9UKT9 (peptide)
chain: FYCNICGASFTQKGNLLRHIKL
B3: 46F_47A_49N_50I_52G_53A_54S_55F_67L_, Q9UKT9 (peptide)
chain: FACNICGASFTQKGNLLRHIKL
B4: 46F_47W_49N_50I_52G_53A_54S_55F_67L_, Q9UKT9 (peptide)
chain: FWCNICGASFTQKGNLLRHIKL
B5: 46F_47Q_49N_50I_52G_53A_54S_55F_67L_, Q9UKT9 (peptide)
chain: FQCNICGASFTQKGNLLRHIKL
B6: 46F_47M_49N_50I_52G_53A_54S_55F_67L_, Q9UKT9 (peptide)
chain: FMCNICGASFTQKGNLLRHIKL
B7: 46F_47H_49D_50V_52G_53A_54F_55F_67L_, Q9UKT9 (peptide)
chain: FHCDVCGAFFTQKGNLLRHIKL
B8: 46F_47K_49N_50I_52G_53A_54K_55F_67L_, Q9UKT9 (peptide)
chain: FKCNICGAKFTQKGNLLRHIKL
B9: 46F_47R_49S_50V_52G_53H_54F_55F_67L_, Q9UKT9 (peptide)
chain: FRCSVCGHFFTQKGNLLRHIKL
B10: 46F_47V_49E_50I_52G_53H_54L_55F_67L_, Q9UKT9 (peptide)
chain: FVCEICGHLFTQKGNLLRHIKL
B11: 46F_47E_49N_50I_52G_53A_54L_55F_67L_, Q9UKT9 (peptide)
chain: FECNICGALFTQKGNLLRHIKL
B12: 46F_47Q_49D_50V_52G_53A_54F_55F_67L_, Q9UKT9 (peptide)
chain: FQCDVCGAFFTQKGNLLRHIKL
B13: 46F_47Y_49D_50Q_52G_53A_54Q_55F_67L_, Q9UKT9 (peptide)
chain: FYCDQCGAQFTQKGNLLRHIKL
B14: 46L_47D_49P_50I_52G_53F_54Y_55C_67L_, Q9UKT9 (peptide)
chain: LDCPICGFYCTQKGNLLRHIKL
B15: 46L_47H_49P_50I_52G_53F_54Y_55C_67L_, Q9UKT9 (peptide)
chain: LHCPICGFYCTQKGNLLRHIKL
B16: 46L_47A_49P_50I_52G_53F_54Y_55C_67L_, Q9UKT9 (peptide)
chain: LACPICGFYCTQKGNLLRHIKL
B17: 46L_47M_49P_50I_52G_53F_54Y_55C_67L_, Q9UKT9 (peptide)
chain: LMCPICGFYCTQKGNLLRHIKL
B18: 46L_47G_49P_50I_52G_53F_54Y_55C_67L_, Q9UKT9 (peptide)
chain: LGCPICGFYCTQKGNLLRHIKL
B19: 46L_47S_49P_50I_52G_53F_54Y_55C_67L_, Q9UKT9 (peptide)
chain: LSCPICGFYCTQKGNLLRHIKL
B20: 46L_47V_49P_50I_52G_53F_54Y_55C_67L_, Q9UKT9 (peptide)
chain: LVCPICGFYCTQKGNLLRHIKL
B21: 46L_47Q_49P_50I_52G_53F_54Y_55C_67L_, Q9UKT9 (peptide)
chain: LQCPICGFYCTQKGNLLRHIKL
B22: 46L_47F_49P_50I_52G_53F_54Y_55C_67L_, Q9UKT9 (peptide)
chain: LFCPICGFYCTQKGNLLRHIKL
B23: 46L_47C_49P_50I_52G_53F_54Y_55C_67L_, Q9UKT9 (peptide)
chain: LCCPICGFYCTQKGNLLRHIKL
B24: 46L_47I_49P_50I_52G_53F_54Y_55C_67L_, Q9UKT9 (peptide)
chain: LICPICGFYCTQKGNLLRHIKL
B25: 46L_47W_49P_50I_52G_53F_54Y_55C_67L_, Q9UKT9 (peptide)
chain: LWCPICGFYCTQKGNLLRHIKL
B26: 46L_47Y_49E_50I_52G_53F_54G_55C_67L_, Q9UKT9 (peptide)
chain: LYCEICGFGCTQKGNLLRHIKL
B27: 46F_47V_49N_50Q_52G_53R_54W_55F_67L_, Q9UKT9 (peptide)
chain: FVCNQCGRWFTQKGNLLRHIKL
B28: 46F_47D_49N_50V_52G_53A_54K_55F_67L_, Q9UKT9 (peptide)
chain: FDCNVCGAKFTQKGNLLRHIKL

Molecular target: T1, CRBN, Q96SW2
Test: log2 fold change of degron read counts, EGFP-low vs EGFP+ sorted cells (limma voom), compound-induced degradation; higher = more compound-induced degradation of the degron-EGFP fusion; degrons are variants of IKZF1/3 zinc finger 2; compound dose not given here
Settings: Jurkat, 18 h
Description: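 Pooled library of 8380 IKZF3 ZF2 degron mutants (positions 146-167 varied within the IKZF3 130-189 degron; only the varied core is printed, flanks not printed) fused to EGFP with IRES-mCherry, lentivirally expressed in Jurkat cells. mCherry+ cells were treated with one IMiD compound for 18 h (dose not stated) and FACS-sorted into EGFP-low and EGFP+ populations. Degron sequences were counted by NGS, and log2FC (EGFP-low vs EGFP+) was estimated by limma voom over 3 biological replicates.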

[1] = compound: compound 19 (5-tert-butyl-thalidomide)
[2] = compound: compound 22 (5-morpholino-thalidomide)
[3] = compound: compound 33 (diphenyl IMiD analogue)
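Also: pooled lentiviral library of zinc finger degron-EGFP fusions in mCherry-positive Jurkat cells, FACS-sorted after compound exposure, with degron abundance counted by next-generation sequencing.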

Row | Sequence | log2 fold change of degron read counts [1] | log2 fold change of degron read counts [2] | log2 fold change of degron read counts [3] | log2 fold change of degron read counts (compound: thalidomide)
1 | B1 | 1.49 | 0.652 | 0.369 | -0.42
2 | B2 | 2.45 | 2.95 | 1.49 | -0.148
3 | B3 | 2.29 | 2.03 | 0.254 | 0.112
4 | B4 | 2.6 | 3.54 | 1.69 | 0.481
5 | B5 | 0.609 | 1.43 | 1.22 | 3.34
6 | B6 | -0.622 | 0.367 | 2.22 | 0.902
7 | B7 | -1.48 | -1.49 | -1.88 | -2.83
8 | B8 | -2.4 | -3.54 | -2.58 | -2.17
9 | B9 | -2.15 | -2.33 | -2.44 | -1.78
10 | B10 | -3.22 | -3.09 | -2.38 | -2.39
11 | B11 | -3.14 | -2.25 | -0.0305 | 0.62
12 | B12 | -2.75 | -1.91 | -0.307 | 0.0287
13 | B13 | 0.267 | 1.09 | -0.551 | -2.11
14 | B14 | -0.0305 | -0.355 | 1.46 | 2.28
15 | B15 | 2.56 | 2.82 | 2.85 | 2.7
16 | B16 | 3.56 | 2.79 | 2.52 | 2.89
17 | B17 | 0.482 | 1.27 | 2.88 | 2.19
18 | B18 | 3.53 | 2.7 | 2.46 | 2.1
19 | B19 | 2.68 | 2.68 | 2.92 | 2.93
20 | B20 | 1.01 | 2.39 | 2.2 | 2.84
21 | B21 | 1 | 1.74 | 2.07 | 3.47
22 | B22 | 2.88 | 2.73 | 2.34 | 1.76
23 | B23 | 1.68 | 2.29 | 3.16 | 3.24
24 | B24 | 0.5 | 1.72 | 1.99 | 2.39
25 | B25 | 2.78 | 3.23 | 2.86 | 2
26 | B26 | 2.73 | 2.15 | 1.33 | 0.286
27 | B27 | -2.52 | -2.06 | -2.42 | -1.9
28 | B28 | -1.36 | -2.41 | -2.78 | -0.891

From the supplement of paper PMC12645437, “Orthogonal IMiD-Degron Pairs Induce Selective Protein Degradation in Cells” (ACS Chemical Biology, 2025)
